Cycloheximide cs: counter-screen hit for Shiga toxin inhibitors, cycloheximide; 300,000 tested, 12% active; AID 2314; cell reporter, cycloheximide protein synthesis inhibition counterscreen; max response, %; in the data active = max response mostly above about 13%, no sharp cut-off; inactive = mostly below about 14%; note: read at 38.3 µM for the half of the compounds with a filed dose
NS1 inh: influenza NS1 inhibition. Potency, µM (series often up to 46.1 µM). 270,000 tested, 0.4% active; calls by dose curve; note: actives are rising curves; nearly all actives have a fitted effect of over 50% in size
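A cell-based growth assay was used: compounds that relieve NS1-induced slow growth of budding yeast raise OD600. Assay medium was yeast nitrogen base with ammonium sulphate and -URA supplement, pH 6.0, with 2% galactose.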
Shiga toxin inh: Shiga toxin inhibition | Vero cells, Shiga toxin protein synthesis inhibition reporter | inhibition, % at 38.7 µM | 290,000 tested, 9.2% active | AID 2315; in the data active = inhibition mostly above about 28%, no sharp cut-off; inactive = mostly below about 43%
Pf growth 48h: inhibits P. falciparum growth in the first generation, 48 h. Potency, µM (series often up to 28.7 µM), actives largely listed as inhibitors. AID 504832. P. falciparum luciferase growth in erythrocytes, 48 h. 310,000 tested, 5.9% active
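Compounds are pin-transferred into medium, infected erythrocytes (2% hematocrit, 0.1% parasitemia final) are added, and plates sit one parasite generation at 37 C in 5% CO2. Detection reagent is then added and luminescence measured.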
Pf growth 96h: P. falciparum growth inhibition at 96 hour, primary screen for plastid delayed-death inhibitors; P. falciparum luciferase reporter growth, 96 h; Potency, µM (titrated, usually from 28.7 µM), hits mostly inhibitors; 320,000 tested, 6.9% active; AID 504834
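Two parasite generations (96 h, 37 C, 5% CO2) of compound exposure in infected erythrocytes (0.05% parasitemia, 2% hematocrit). Luciferase-reporter P. falciparum; decreased luminescence indicates inhibited growth, aimed at apicoplast-acting delayed death.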
Giardia FBPA inh: Giardia lamblia aldolase inhibition | A8B2U2 | 290,000 tested, 0.71% active | Potency, µM (series often up to 59.6 µM), hits mostly inhibitors | purified Giardia FBPA; note: nearly all actives have a fitted effect of over 55% in size
Target sequence (A8B2U2 whole entry, looked up): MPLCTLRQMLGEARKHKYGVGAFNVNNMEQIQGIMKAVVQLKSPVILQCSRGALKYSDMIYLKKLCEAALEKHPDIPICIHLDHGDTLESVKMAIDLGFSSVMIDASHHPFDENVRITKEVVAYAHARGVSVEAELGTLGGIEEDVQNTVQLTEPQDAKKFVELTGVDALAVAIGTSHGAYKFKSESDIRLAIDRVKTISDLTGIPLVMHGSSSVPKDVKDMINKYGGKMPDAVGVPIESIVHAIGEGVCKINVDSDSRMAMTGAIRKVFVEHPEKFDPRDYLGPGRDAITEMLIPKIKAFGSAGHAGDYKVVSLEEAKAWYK
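Giardia FBPA (40 nM reagent) was preincubated 10 min at RT with compound (up to 57.5 uM final), then substrate plus GAPDH/TPI/NAD/arsenate coupling system with diaphorase/resazurin was added; resorufin fluorescence (525/598 nm) was read after 20 min.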
Each line names hits and unclear results; the compound was inactive in the other large screens. Compounds with a hit are over-represented: about 21% of the library has one in this group of screens. Unless noted, calls come from the whole dose curve; as a rule, active = well fitted curve in the direction sought with a large enough effect; inconclusive = small, poorly fitted or top-dose-only effect, or another doubt; inactive = no such curve, though single readings can be large; an effect the other way counts as inactive or inconclusive.

OCCN(CC#CCn1c2ccccc2c2ccccc21)CCO	none
CO[C@@H]1COC(=O)C/C=C\[C@H](C)[C@H](OC)COC(=O)[C@H]2CCCN2C(=O)C/C=C\[C@H]1C	none (no result: Cycloheximide cs, NS1 inh, Shiga toxin inh, Pf growth 48h, Pf growth 96h)
C/C(=C\c1ccccc1)C(=O)NCc1ccco1	Cycloheximide cs 36, Shiga toxin inh 66, Pf growth 96h inconclusive (no result: NS1 inh)
CN(C)C(CNC(=S)Nc1cccc(Cl)c1)c1cccnc1 (centres undefined)	Pf growth 96h inconclusive (no result: NS1 inh)
O=C(CSc1cccc[n+]1[O-])c1cc2ccccc2o1	Cycloheximide cs 131, Shiga toxin inh 140, Pf growth 96h 4.1µM, Giardia FBPA inh inconclusive (no result: Pf growth 48h)
CN(Cc1ccccc1)C(=O)CN1C(=O)NC2(CCCCCCC2)C1=O	Pf growth 48h 9.3µM, Pf growth 96h inconclusive (no result: Cycloheximide cs, NS1 inh, Shiga toxin inh, Giardia FBPA inh)
CCOC(=O)N1CCC(=NNc2ccnc3cc(Cl)ccc23)CC1	Pf growth 48h inconclusive, Pf growth 96h 2.6µM (no result: NS1 inh)
Cc1ccc(S(=O)(=O)N(C)C)cc1NC(=S)Nc1cccc2ccccc12	Pf growth 48h inconclusive
CCOc1ccccc1NC(=O)CCc1nnc2ccc(N3CCC(C)CC3)nn12	Pf growth 48h inconclusive, Pf growth 96h inconclusive
